According to PubChem BioAssay (Tox21):
Results filed as inconclusive are left out. Activity calls are given as the source filed them. Unless noted, calls come from the whole dose curve.

Experiments:
[1] = Nuclear factor erythroid 2-related factor 2/antioxidant responsive element (Nrf2/ARE) small molecule agonists: qHTS cell viability counter screen in human keratinocytes (AID 1919968; active = well fitted cell-killing curve with a large enough effect in the repeat runs; note: nearly all actives have a fitted effect of over 55% in size)
In short: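 KeratinoSens HaCaT cells, 1,500/well, preincubated 5 h, then exposed to compounds in DMSO for 23 h at 37 C/5% CO2. Viability read as CellTiter-Fluor fluorescence after 1 h, in the same wells as the ARE-luciferase read.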

[2] = Nuclear factor erythroid 2-related factor 2/antioxidant responsive element (Nrf2/ARE) small molecule agonists: luciferase reporter gene qHTS assay in human keratinocytes (AID 1919969); note: nearly all actives have a fitted effect of over 35% in size
[3] = target: Gonadotropin-releasing hormone receptor (Homo sapiens) (UniProt P30968); test: Human gonadotropin-releasing hormone receptor (GnRHR) small molecule agonists, calcium flux assay in GnRHR-HEK293 cells (AID 1920063); note: nearly all actives have a fitted effect of over 35% in size
Gonadotropin-releasing hormone receptor (Homo sapiens), sequence (P30968 whole entry, looked up): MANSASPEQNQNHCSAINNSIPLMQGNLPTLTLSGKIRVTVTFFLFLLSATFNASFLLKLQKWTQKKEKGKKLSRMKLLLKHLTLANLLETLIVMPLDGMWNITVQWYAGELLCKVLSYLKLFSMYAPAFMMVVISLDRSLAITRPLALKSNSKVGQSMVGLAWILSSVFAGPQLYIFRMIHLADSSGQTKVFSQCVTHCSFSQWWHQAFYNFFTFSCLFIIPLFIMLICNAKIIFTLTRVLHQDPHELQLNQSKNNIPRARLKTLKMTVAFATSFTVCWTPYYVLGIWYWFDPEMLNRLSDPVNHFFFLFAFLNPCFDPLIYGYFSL
In short: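 HEK293 cells stably expressing human GnRHR were dye-loaded for 1 h at 37 C. Compound was added in agonist mode and fluorescence (Ex/Em 480/540) recorded kinetically for 3 min. Fifteen concentrations, triplicates.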

[4] = p53 small molecule agonists, cell-based qHTS assay with human liver microsomes (AID 1963577);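 note: p53 response element beta-lactamase reporter cells with liver microsomes plus NADPH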
In short: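 HLM-supplemented p53RE-bla reporter assay: 16 h compound exposure at 37 C, microsomes and NADPH each 0.5 mg/mL final, read by fluorescence intensity.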

[5] = p53 small molecule agonists, cell-based qHTS assay with rat liver microsomes (AID 1963578)
In short: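 Quantitative HTS of the Tox21 10K library: p53RE-bla cells, rat liver microsomes plus NADPH at 0.5 mg/mL final each, 16 h at 37 C, beta-lactamase fluorescence detection.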

[6] = p53 small molecule agonists, cell-based qHTS assay with human liver microsomes: qHTS cell viability counter screen (AID 1963579); note: nearly all actives have a fitted effect of over 45% in size
In short: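 Viability of p53RE-bla cells is measured as CellTiter-Glo luminescence following a 16 h, 37 C incubation with compound, liver microsomes from human donors and NADPH.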

[7] = p53 small molecule agonists, cell-based qHTS assay with rat liver microsomes: qHTS cell viability counter screen (AID 1963580); note: nearly all actives have a fitted effect of over 45% in size
In short: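 p53RE-bla HCT-116 cells were exposed 16 h at 37 C to compounds with rat liver microsomes (0.5 mg/mL) and NADPH (0.5 mg/mL). Viability was measured in the same wells as ATP content by CellTiter-Glo luminescence.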

[8] = p53 small molecule agonists, cell-based qHTS assay: qHTS cell viability counter screen (AID 1963581); note: nearly all actives have a fitted effect of over 45% in size
In short: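 p53RE-bla HCT-116 cells, compounds added 5 h after plating and incubated 16 h at 37 C. Cytotoxicity measured in the same wells as intracellular ATP by CellTiter-Glo luminescence after 30 min at room temperature.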

[9] = p53 small molecule agonists, cell-based qHTS assay (AID 1963582; active = well fitted activation curve with a large enough effect in the signal ratio in the repeat runs, not every such curve was filed as active; the % refers to the signal ratio)
In short: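 p53RE-bla reporter cells, compounds added in DMSO after 5 h plating, incubated 16 h at 37 C. Beta-lactamase read via 2 h room-temperature LiveBLAzer B/G FRET substrate, fluorescence intensity.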

[10] = cAMP Responsive Elements (CRE) small molecule agonists, cell-based qHTS assay (AID 1963590)
In short: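 CRE-bla HEK 293T cells, 2,000/well in DMEM with 10% dialyzed FBS and 25 mM HEPES, pre-incubated 18 h at 37 C, then exposed to compound 3 h at 37 C. Beta-lactamase reporter read with LiveBLAzer B/G FRET substrate after 2 h at room temperature.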

[11] = cAMP Responsive Elements (CRE) small molecule antagonists, cell-based qHTS assay (AID 1963591; active = well fitted inhibition curve with a large enough effect in the signal ratio in the repeat runs, not every such curve was filed as active; the % refers to the signal ratio)
In short: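 CRE-bla HEK293T cells plated 18 h, then given compound plus NKH477 at 0.25 uM final for 3 h at 37C. Beta-lactamase reporter read with LiveBLAzer B/G FRET substrate after 2 h at room temperature.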

[12] = target: Beta-2 adrenergic receptor (Homo sapiens) (UniProt P07550); test: Adrenergic beta2 receptor (ADRB2) small molecule antagonists, cell-based qHTS assay (AID 1963592); note: nearly all actives have a fitted effect of over 50% in size; note: potency is the fitted concentration of half-maximal effect
Beta-2 adrenergic receptor (Homo sapiens), sequence (P07550 whole entry, looked up): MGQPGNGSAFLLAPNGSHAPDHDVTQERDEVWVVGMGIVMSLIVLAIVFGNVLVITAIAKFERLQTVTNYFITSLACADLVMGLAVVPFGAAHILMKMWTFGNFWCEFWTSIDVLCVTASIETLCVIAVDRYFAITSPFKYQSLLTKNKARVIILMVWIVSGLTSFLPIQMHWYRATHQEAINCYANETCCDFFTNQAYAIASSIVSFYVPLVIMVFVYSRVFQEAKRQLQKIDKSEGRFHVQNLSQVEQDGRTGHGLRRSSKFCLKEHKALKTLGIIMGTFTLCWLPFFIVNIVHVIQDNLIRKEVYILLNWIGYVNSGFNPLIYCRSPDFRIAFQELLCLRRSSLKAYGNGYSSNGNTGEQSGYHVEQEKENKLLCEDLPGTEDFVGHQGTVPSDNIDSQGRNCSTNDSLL
In short: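 Cells (CHO, stable ADRB2 overexpression) incubated 18-20hr at 37C; compounds added from DMSO; agonist mix (1nM isoproterenol, 100uM IBMX, 25uM Ro-20-1724) added; 0.5hr RT; d2-cAMP and anti-cAMP-cryptate added; 1hr RT; 665/615 nm read.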

[13] = target: Beta-2 adrenergic receptor (Homo sapiens) (UniProt P07550); test: Adrenergic beta2 receptor (ADRB2) small molecule agonists, cell-based qHTS assay (AID 1963593);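 note: CHO cells stably overexpressing human ADRB2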
In short: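 CHO cells stably over-expressing ADRB2 were plated overnight at 37C, then dosed with compounds plus a stimulation mix containing 100uM IBMX and 25uM Ro-20-1724 for 0.5hr at room temperature. cAMP was measured by HTRF competition, 1hr.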

[14] = target: D(2) dopamine receptor (Homo sapiens) (UniProt P14416); test: Dopamine D2 receptor (DRD2) small molecule agonists, cell-based qHTS assay (AID 1963594); note: nearly all actives have a fitted effect of over 35% in size
D(2) dopamine receptor (Homo sapiens), sequence (P14416 whole entry, looked up): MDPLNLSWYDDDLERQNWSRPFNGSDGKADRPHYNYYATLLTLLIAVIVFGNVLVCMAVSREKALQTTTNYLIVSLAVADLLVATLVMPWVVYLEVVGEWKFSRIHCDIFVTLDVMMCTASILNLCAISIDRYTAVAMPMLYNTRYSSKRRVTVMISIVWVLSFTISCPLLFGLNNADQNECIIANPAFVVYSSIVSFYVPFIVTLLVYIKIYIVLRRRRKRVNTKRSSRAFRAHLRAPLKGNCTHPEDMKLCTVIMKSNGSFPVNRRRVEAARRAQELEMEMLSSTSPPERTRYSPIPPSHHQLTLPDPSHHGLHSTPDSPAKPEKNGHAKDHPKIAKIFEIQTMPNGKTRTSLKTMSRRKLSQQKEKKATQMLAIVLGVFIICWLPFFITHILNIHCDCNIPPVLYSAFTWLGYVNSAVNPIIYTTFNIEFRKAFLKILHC
In short: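 HEK293 cells stably expressing human DRD2, pre-treated with PDE inhibitor Ro20-1724 (0.1 mM final) and compound 10 min at room temperature, then stimulated with NKH477 (200nM […]) for 30 min. cAMP read by HTRF (665/620 nm).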

[15] = target: D(2) dopamine receptor (Homo sapiens) (UniProt P14416); test: Dopamine D2 receptor (DRD2) small molecule antagonists, cell-based qHTS assay (AID 1963595; active = well fitted inhibition curve with a large enough effect in the signal ratio in the repeat runs, with a control signal flat; the % refers to the signal ratio)
In short: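 Antagonist mode in DRD2-HEK293 cells: after compound addition with 0.1 mM Ro20-1724, cells received quinpirole (12 nM) and NKH477 (200 nM) for 30 min at room temperature; HTRF cAMP read after 1 h detection.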

[16] = G protein-coupled receptor (GPCR) small molecule agonists, calcium flux assay: HEK293 wild type cell line counter screen (AID 1920065)
In short: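 Wild-type HEK293 cells plated 18 h, loaded with calcium dye 1 h at 37 C, then compounds added in agonist mode (ATP as positive control). Kinetic fluorescence Ex/Em 480/540 recorded 3 min at 1 sec intervals; 15 concentrations, triplicate.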

[17] = target: 5-hydroxytryptamine receptor 2A (Homo sapiens) (UniProt P28223); test: 5-hydroxytryptamine receptor 2A (HTR2A) small molecule agonists, cell-based qHTS assay (AID 1963587); note: nearly all actives have a fitted effect of over 30% in size; note: potency is the fitted concentration of half-maximal effect
5-hydroxytryptamine receptor 2A (Homo sapiens), sequence (P28223 whole entry, looked up): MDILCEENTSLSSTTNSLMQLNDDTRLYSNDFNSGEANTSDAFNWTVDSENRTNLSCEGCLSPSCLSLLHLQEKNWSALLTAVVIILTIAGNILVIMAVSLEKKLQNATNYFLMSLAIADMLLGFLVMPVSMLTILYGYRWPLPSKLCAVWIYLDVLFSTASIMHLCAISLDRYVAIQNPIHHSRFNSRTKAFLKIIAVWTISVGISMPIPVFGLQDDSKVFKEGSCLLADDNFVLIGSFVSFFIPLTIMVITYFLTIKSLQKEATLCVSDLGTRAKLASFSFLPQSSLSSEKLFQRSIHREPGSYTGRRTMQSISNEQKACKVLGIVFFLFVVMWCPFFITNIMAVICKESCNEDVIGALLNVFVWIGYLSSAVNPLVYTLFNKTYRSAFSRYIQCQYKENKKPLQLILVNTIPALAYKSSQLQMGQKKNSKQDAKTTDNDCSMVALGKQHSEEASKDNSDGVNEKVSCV
In short: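 CHO cells stably expressing human HTR2A, plated 18 h, loaded with calcium dye 1 h at 37 C. Agonist mode: compounds added and intracellular calcium fluorescence recorded kinetically for 2 min at 1 sec intervals.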

[18] = target: Muscarinic acetylcholine receptor M1 (Homo sapiens) (UniProt P11229); test: Cholinergic receptor muscarinic 1 (CHRM1) small molecule antagonists, cell-based qHTS assay (AID 1963588); note: nearly all actives have a fitted effect of over 40% in size; note: potency is the fitted concentration of half-maximal effect
Muscarinic acetylcholine receptor M1 (Homo sapiens), sequence (P11229 whole entry, looked up): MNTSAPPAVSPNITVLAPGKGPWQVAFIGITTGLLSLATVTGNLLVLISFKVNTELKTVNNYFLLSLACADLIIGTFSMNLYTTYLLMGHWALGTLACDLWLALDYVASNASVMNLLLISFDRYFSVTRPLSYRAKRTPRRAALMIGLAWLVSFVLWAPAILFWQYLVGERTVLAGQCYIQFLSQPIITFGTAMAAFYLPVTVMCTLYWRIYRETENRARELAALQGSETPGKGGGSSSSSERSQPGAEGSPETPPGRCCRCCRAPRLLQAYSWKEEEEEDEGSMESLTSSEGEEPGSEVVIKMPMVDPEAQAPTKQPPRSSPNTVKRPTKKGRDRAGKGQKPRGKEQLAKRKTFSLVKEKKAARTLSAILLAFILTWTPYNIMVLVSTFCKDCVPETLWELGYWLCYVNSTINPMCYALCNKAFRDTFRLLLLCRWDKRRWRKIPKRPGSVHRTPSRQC
In short: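 CHRM1-CHO calcium-flux assay, antagonist mode. Cells were seeded 18 h, dye-loaded 1 h at 37 C and given compound for 5 min at RT, then acetylcholine was added at 50nM. FDSS fluorescence was read 3 min; 15 concentrations, three runs.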

[19] = target: Muscarinic acetylcholine receptor M1 (Homo sapiens) (UniProt P11229); test: Cholinergic receptor muscarinic 1 (CHRM1) small molecule agonists, cell-based qHTS assay (AID 1963589); note: nearly all actives have a fitted effect of over 35% in size
In short: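 CHO cells stably expressing human CHRM1 were loaded with calcium dye for 1 h at 37 C, then compound was added in agonist mode. Intracellular calcium fluorescence was followed kinetically at 1 s intervals. Fifteen concentrations were tested in three independent runs.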

[20] = target: 5-hydroxytryptamine receptor 2A (Homo sapiens) (UniProt P28223); test: 5-hydroxytryptamine receptor 2A (HTR2A) small molecule antagonists, cell-based qHTS assay (AID 1963586); note: nearly all actives have a fitted effect of over 45% in size
In short: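 Antagonist-mode intracellular calcium assay: DOI (4 nM) added after 5 min compound pre-incubation at room temperature to dye-loaded HTR2A-CHO cells. Fluorescence followed for 3 min, sampled every second.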

Measured: Potency

NCCCC[C@H](N[C@@H](CCc1ccccc1)C(=O)O)C(=O)N1CCC[C@H]1C(=O)O
not listed: [16] | [17] | [18] | [19] | [20]
inactive: all other assays above

CCN(CC)CCNC(=O)COc1ccc(Cl)cc1
not listed: [4] | [20]
inactive: all other assays above

Cc1cn([C@@H]2O[C@H](CO)[C@@H](O)[C@@H]2F)c(=O)[nH]c1=O
not listed: [4] | [6] | [13] | [20]
inactive: all other assays above

Nc1ccc(C(=O)NCC(=O)O)cc1
not listed: [7] | [13]
inactive: all other assays above

CCCCC/C=C/CC1CC(=O)OC1=O (centres undefined)
not listed: [6] | [7] | [13] | [18]
inactive: all other assays above

CC(C)(O)CCc1ccccc1
not listed: [6] | [8] | [18]
inactive: all other assays above

CC1(C)OC(=O)Nc2ccc(Br)cc21
not listed: [6] | [11] | [13]
inactive: all other assays above

COc1ccc([C@@H]2Sc3ccccc3NC(=O)[C@@H]2O)cc1
not listed: [7] | [8] | [11] | [13] | [19]
inactive: all other assays above

COC(=O)C(c1ccccc1Cl)N1CCc2sccc2C1 (centres undefined)
not listed: [5] | [10] | [11] | [17] | [18] | [19] | [20]
inactive: all other assays above

CCN(CCCCOC(=O)c1ccc(OC)c(OC)c1)C(C)Cc1ccc(OC)cc1 (centres undefined)
active: [17] 12 µM | [12] 13.3 µM
not listed: [7] | [11] | [13] | [18] | [20]
inactive: all other assays above

CO/N=C(\C(=O)N[C@@H]1C(=O)N2C(C(=O)O)=C(CSc3nc(=O)c(O)nn3C)CS[C@H]12)c1csc(N)n1
active: [18] 0.516 µM
not listed: [4] | [10] | [13] | [19]
inactive: all other assays above

O=C(Nc1cccc2c(=O)cc(-c3nn[nH]n3)oc12)c1ccc(OCCCCc2ccccc2)cc1
not listed: [6] | [8] | [10] | [11] | [13] | [14] | [18]
inactive: all other assays above

O=S1(=O)c2cccc3cccc(c23)N1CCCN1CCN(c2ccc(F)cc2)CC1
active: [12] 33.5 µM
not listed: [11] | [13] | [14] | [16] | [18]
inactive: all other assays above
